Measured values published in paper PMC4336329 (PLoS ONE, 2015).
Screen size: about 310,000 compounds; about 14,000 (4.5%) showed an effect of 50% or more. The effect is printed as a negative number. This is one part of a sample in which strong results are shown more often than they occur.

Molecular target: human ether-à-go-go-related gene (hERG) potassium channel (human, UniProt Q12809)
Assay: primary screen, population patch clamp on CHO cells stably expressing hERG; higher = less effect of the substance
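Note: peak tail current of the secondary pulse compared with the same well before compound.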

Chain of human ether-à-go-go-related gene (hERG) potassium channel (Q12809 whole entry, looked up): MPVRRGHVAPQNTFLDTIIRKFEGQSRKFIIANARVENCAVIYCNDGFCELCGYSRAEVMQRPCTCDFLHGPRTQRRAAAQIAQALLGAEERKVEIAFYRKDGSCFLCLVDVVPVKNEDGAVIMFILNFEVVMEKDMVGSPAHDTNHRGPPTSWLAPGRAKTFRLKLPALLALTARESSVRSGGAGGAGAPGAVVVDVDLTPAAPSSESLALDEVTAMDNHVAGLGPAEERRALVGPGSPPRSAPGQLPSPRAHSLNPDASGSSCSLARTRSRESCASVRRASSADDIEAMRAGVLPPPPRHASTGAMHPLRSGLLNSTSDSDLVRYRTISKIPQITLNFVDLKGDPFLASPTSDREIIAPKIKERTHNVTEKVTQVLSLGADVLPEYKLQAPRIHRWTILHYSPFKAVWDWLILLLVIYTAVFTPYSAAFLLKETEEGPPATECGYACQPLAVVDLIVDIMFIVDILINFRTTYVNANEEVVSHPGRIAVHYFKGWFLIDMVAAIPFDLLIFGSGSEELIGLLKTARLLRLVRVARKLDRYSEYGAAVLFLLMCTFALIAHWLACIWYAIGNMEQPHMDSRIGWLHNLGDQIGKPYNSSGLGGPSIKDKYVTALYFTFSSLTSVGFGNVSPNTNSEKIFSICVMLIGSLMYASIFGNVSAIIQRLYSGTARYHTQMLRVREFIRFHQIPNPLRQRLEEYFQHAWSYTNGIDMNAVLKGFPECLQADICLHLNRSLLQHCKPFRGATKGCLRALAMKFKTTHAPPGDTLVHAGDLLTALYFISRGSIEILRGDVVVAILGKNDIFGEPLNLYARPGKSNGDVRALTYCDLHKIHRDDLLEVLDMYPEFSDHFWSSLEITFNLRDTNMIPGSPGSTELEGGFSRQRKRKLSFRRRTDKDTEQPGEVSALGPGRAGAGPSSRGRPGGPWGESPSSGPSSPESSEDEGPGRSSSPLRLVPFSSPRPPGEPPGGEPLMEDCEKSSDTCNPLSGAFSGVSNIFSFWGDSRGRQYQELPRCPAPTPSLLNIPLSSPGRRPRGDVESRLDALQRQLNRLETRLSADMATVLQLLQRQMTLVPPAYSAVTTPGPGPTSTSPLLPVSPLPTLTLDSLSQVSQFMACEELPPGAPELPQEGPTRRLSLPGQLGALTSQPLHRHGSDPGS

SMILES	hERG current change (%, negative = inhibition) at 10uM [%]
Br.COc1ccccc1N1Cc2ccccc2C1	-13.2
O=C(CSc1ccc2nnc(-c3cccnc3)n2n1)NCC1CCCO1 (stereo not drawn)	-9.66
CN1CCN(S(=O)(=O)c2ccc(Nc3ccc(F)cc3)c([N+](=O)[O-])c2)CC1	-51.3
Cl.O=C(COc1ccc(Cl)cc1)NC1CN2CCC1CC2 (stereo not drawn)	-35.1
CCN(CC)S(=O)(=O)c1ccc2c(c1)nc(SCC(=O)NC1CC1)n2-c1ccccc1OC	-56.2
COc1cc(OC)c(CN2CCN(c3ccc(F)cc3)CC2)cc1Br	-70.3
CCN1C(=O)CSc2ccc(C(=O)NC3CCCCC3)cc21	-5.4
Cc1ccc(NC(=O)NCC(c2ccccc2)N(C)C)cc1 (stereo not drawn)	12.4
O=C(Nc1cccc(Cl)c1)c1ccc(NCCCN2CCOCC2)c([N+](=O)[O-])c1	-37.9
CC(C)NC(=S)N1CCN(C/C=C/c2ccccc2)CC1	-15.5
COc1ccc(NC(=O)COc2cccc(-n3cnnn3)c2)cc1	-54.3
CCCCCCCN1CCN=C1N(C)C	-67.7
CCN(CC)CCN=Cc1c(O)n(Cc2ccccc2)c(=O)[nH]c1=O [14739636]	-31.3
CCC(=O)N1CCc2cc(S(=O)(=O)CCC(=O)NCCc3ccc(OC)c(OC)c3)ccc21	-0.229
CNC(=O)c1ccccc1NC(=O)C1CC(=O)N(c2ccc(OC)cc2)C1 (stereo not drawn)	-12.3
CCc1ccc(CN(C)C(=O)c2cc(COc3ccc(-n4cncn4)cc3)on2)cc1	-42.5
COc1cc(CN2CCC(CCC(=O)NC3CC3)CC2)cc(Cl)c1OC	-55.4
COCCCNC(=O)CSc1nc2c(sc3ccccc32)c(=O)n1CCCC(=O)NCC1CCCO1 (stereo not drawn)	-14.4
CCOC(=O)N1CCN(Cc2nc(N)nc(Nc3ccc(C)cc3)n2)CC1	-57.2
COc1cc(-c2nc3cnccn3c2Nc2ccccc2)ccc1O	-0.787
CC(=O)c1c(C)[nH]c(C(=O)N2c3ccccc3CC2C)c1C (stereo not drawn)	5.33
Cc1ccc(F)cc1NC(=O)CN1C(=O)NC2(CCCc3ccccc32)C1=O (stereo not drawn)	-1.5
COc1ccc(C(=O)Nc2ccc(-n3nncc3C(C)(C)C)cc2)cc1	-26.4
O=C(Nc1ccc(Cl)cn1)c1ccccc1F	-1.25

SMILES	hERG current change (%, negative = inhibition) at 10uM [%]
COc1ccccc1C(=O)NCc1ccc(-c2nc3ccccc3s2)cc1	-11
Cc1ccc(-c2csc(N3CCN(c4cc5c(cc4Cl)nc(-c4ccncc4)n5CCOCCO)CC3)n2)cc1	4.81
S=C1NCN(CCc2ccccc2)CN1Cc1ccccc1	14.8
CCn1c(SCC(=O)Nc2ccccc2)nnc1-c1cccs1	-70.8
COC(=O)Cc1cc(=O)n(-c2nc3ccccc3[nH]2)[nH]1	-23.3
Cc1cc(C)n(-c2cc(N3CCN(S(=O)(=O)c4ccc5ccccc5c4)CC3)ccc2[N+](=O)[O-])n1	-1.13
CCOC(=O)Cc1csc(NC(=O)c2ccc(S(=O)(=O)N3CCOCC3)cc2)n1	-2.52
COc1ccc(C2CC(=O)N(CCC[NH+](C)CCc3ccc(OC)c(OC)c3)C2)cc1.O=C([O-])C(=O)[O-] (stereo not drawn)	-74.7
CC(=O)Nc1ccc([N+](=O)[O-])cn1	24.4
O=C(c1ccc2ccccc2c1)N1CCN(Cc2ccccc2)CC1	-24.4
Cc1ccc(S(=O)(=O)N2N=C3CCCCC3C2(O)C(F)(F)F)cc1 (stereo not drawn)	4.99
O=C(CNCc1ccncc1)Nc1cc(S(=O)(=O)N2CCCCC2)ccc1Cl	-63.9
Cl.O.O=C1C2CCCCN2C(=O)N1CCCCN1CCN(c2ccccc2Oc2ccccc2)CC1 (stereo not drawn)	-55.7
Cc1cccc(NC(=O)CN2CCN(C(=O)COc3cccc(Br)c3)CC2)c1C	-70.4
O=C(Nc1cccc(C(F)(F)F)c1)NC1CCN(S(=O)(=O)c2ccc(F)cc2)CC1	12.2
CC1CCCN(CCC(=O)Nc2ccc(Br)cc2)C1.Cl (stereo not drawn)	-57.6
CCn1ccnc1CN(C)C(=O)CCc1nnc(CCC2CCCCC2)o1	-27.7
CCCCn1c(N)c(N(CCC(C)C)C(=O)c2ccc([N+](=O)[O-])s2)c(=O)[nH]c1=O	-51.1
Cc1ccc(N2C(=O)NC(=O)C(CCc3ccncc3)(Cc3cccc(Cl)c3Cl)C2=O)cc1 (stereo not drawn)	6.14
CCOC(=O)c1c(C)n(C)c2ccc(O)c(CN3CCC(C)CC3)c12	-23.2
CC(C)N1C(=O)S/C(=C/c2cccnc2)C1=O	8.88
COc1ccc(C)cc1NC(=O)NNC(=O)c1cc2ccccc2cc1O	12.1
Cc1cc(C)nc(NNS(=O)(=O)c2ccc(F)c(Cl)c2)n1	0.38
N#Cc1ccccc1Cn1cc(C(=O)c2ccccc2F)c2ccccc21	4.67

SMILES	hERG current change (%, negative = inhibition) at 10uM [%]
OC1(c2cccs2)CN(c2ccccc2)C2=[N+]1CCCC2.[Br-] (stereo not drawn)	4.63
O=C(Nc1ccccc1C(=O)NCC1CCCO1)c1ccc(Cl)cc1 (stereo not drawn)	-34.8
Cn1c(NC(=O)c2ccccc2)c(-c2cccs2)c(=O)c2ccccc21	7.07
CCC(=O)N1CCc2cc(S(=O)(=O)NC(CC(C)C)C(=O)N3CCc4ccccc43)ccc21 (stereo not drawn)	-2.28
Cl.c1ccc(COc2ccccc2CNCc2cccnc2)cc1	-8.89
O=C(Nc1cccc(C(F)(F)F)c1)NC1CCCCC1	-3.18
Cc1ccc(NC(=O)c2ccccc2Br)cc1S(=O)(=O)N(C)C	-1.84
CCc1ccc(NC(=S)NC2CC3CCC(C2)N3Cc2ccco2)cc1 (stereo not drawn)	-45.5
CCc1cc2ccc(OC)cc2nc1SCC(=O)N1CCN(C(=O)c2ccco2)CC1	-49.1
O=C(c1ccc(Cl)c(S(=O)(=O)N2CCOCC2)c1)N1CCN(c2ccccn2)CC1	-44.2
Nc1cc(-c2cccc(Br)c2)nn1Cc1ccccc1	-17.2
COc1ccc(CNC(=O)CN(Cc2ccc(C)cc2)S(=O)(=O)c2ccc(Cl)cc2)cc1	-50.9
O=C(c1ccc2ccccc2c1)N1CCN(c2ccc(C(F)(F)F)cn2)CC1	-2
O=C(CSc1ccccn1)Nc1cccc(NC(=O)CSc2ccccn2)n1	-11.9
Cc1ccc(C(=O)NCCCn2ccnc2)cc1[N+](=O)[O-]	4.53
CC(C)NC(=S)N(CCc1ccncc1)C(C)C	17.3
O=C(CC12CC3CC(CC(C3)C1)C2)Nc1cccc2ncccc12	-23
Cc1ccc(S(=O)(=O)N2CCCC2C(=O)Nc2nc3ccccc3s2)cc1 (stereo not drawn)	-14.8
CN(C)CCN=Cc1c(O)n(Cc2ccc3c(c2)OCO3)c(=O)c2ccccc12	-13.8
COC(=O)c1ccc2c(C)c(C(C)(C)O)[nH]c2c1	10.3
COC(=O)c1cccc(NC(=O)CSc2nnc(COc3ccccc3)n2C)c1	-7.84
Cc1cccc(N2CCN(S(=O)(=O)c3c(C(=O)N4CCCCC4)c(C)n(C)c3C)CC2)c1C	-9.26
Cn1c(CCNC(=O)C(C)(C)C)nc2ccccc21	16.4
Cc1ccc(OCC(=O)N2CCC3(CC2)CC(=O)c2ccccc2O3)cc1	-73.3

SMILES	hERG current change (%, negative = inhibition) at 10uM [%]
CCc1cccc(NC(=O)CCCN2C(=O)C(c3ccccc3)Oc3cccnc32)c1 (stereo not drawn)	-2.79
CCC(=O)Nc1nnc(SCC(=O)N2c3ccccc3CC2C)s1 (stereo not drawn)	5.26
Cl.Fc1ccc(COc2ccc(Br)cc2CNCC2CCCO2)cc1 (stereo not drawn)	-63.5
C[C@H](NC(=O)c1nc[nH]c1C(=O)N1CCN(C(=O)OC(C)(C)C)CC1)c1ccccc1	12.4
Cc1ccc(C2N(c3ccc(Cl)cc3)C(=O)N3CCCN23)cc1 (stereo not drawn)	-1.05
Cc1cc(C)n2nc(C(=O)OCCOc3cccc(Br)c3)nc2n1	-21.6
Cc1cccc(NC(=O)CN2CCN(C(=O)C(C)Oc3ccc(C#N)cc3)CC2)c1C (stereo not drawn)	-76.9
COc1ccc(C2c3c(ncn(CCCO)c3=N)Oc3ccc4ccccc4c32)cc1OC (stereo not drawn)	-28.8
Cc1cccc(N2C(=O)NC(=O)/C(=C\c3cc(C)n(-c4sc5c(c4C#N)CCCC5)c3C)C2=O)c1C	4.35
O=C(c1ccco1)N1N=C(c2ccco2)CC1c1ccc(Cl)cc1Cl (stereo not drawn)	11.9
CCOC(=O)C1(CC2CCCCO2)CCN(Cc2ccc(OC)cc2F)CC1 (stereo not drawn)	-54.8
Cc1c(NC(=S)NC(=O)c2ccccc2Cl)c(=O)n(-c2ccccc2)n1C	33.4
Cc1ccccc1NC(=S)N(CCN1CCCCC1)Cc1ccco1	-30.2
Clc1ccc(-c2nnc(NCCN3CCCC3)c3ccccc23)cc1	-71.3
COc1ccc(-n2c(C)cc(/C=C/c3nc(O)c([N+](=O)[O-])c(=O)[nH]3)c2C)cc1	3.06
COC(=O)CSc1nnc(-c2ccco2)n1-c1ccc(C)cc1	-24.2
O=C(Nc1c2c(nn1-c1cccc(Cl)c1)CS(=O)(=O)C2)C1CC1	-66.9
CNC(=O)CNC(=O)Nc1ccc(Cl)c(Cl)c1	9.11
COc1ccc(-c2c[n+]3c4n2CCCCC4=C(c2ccccc2)C3)cc1.[Br-]	-75.1
CC(C)Oc1cccc(C(=O)C2CCCN(C(=O)c3ccoc3)C2)c1 (stereo not drawn)	-14.7
Cc1cc(OCC(=O)N2C[C@H]3C[C@@H](C2)c2cccc(=O)n2C3)c2c(C)c(C)c(=O)oc2c1	0.123
